Rows were chosen to be rich in hits. Some 2.9% of all compounds tested hit in one or more screens of this group.
ABHD5-PLIN5 inh: ABHD5-PLIN5 protein interaction inhibition. Q00G26+Q8WTS1. Split G. princeps luciferase complementation, luminescence, 4 h. inhibition, % at 4 µM. hit rate 0.78% among 360,000;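 active = inhibition above the mean inhibition across every tested compound plus 3 SD, cut at about 22% in these data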;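 also: 0% = DMSO only wells and the 100% control is not disclosed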
sPLA2-III inh: Inhibits HGIII-sPLA2 liposome hydrolysis, primary screen | Q9NZ20 | QFRET BODIPY PC-A2 liposome hydrolysis, fluorescence | inhibition, % at 12.2 µM | hit rate 0.56% among 370,000 | AID 743126;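 active = inhibition above mean plus 3 SD of compounds lying within the high and low control bounds, cut at about 19% in these data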;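 also: 0% = median of test compound wells and 100% = no enzyme DMSO wells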
H9c2 protect: protects H9c2 cardiomyocytes from peroxide injury. AID 588492. protection from H2O2 cell death, % at 20 µM. H2O2 injury protection, ATPLite, 2 h. hit rate 0.63% among 360,000;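 active = compounds giving at least 50% protection of heart cells from peroxide-induced death in the single-dose screen, raw or plate-pattern-corrected value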;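 also: 0% = DMSO wells with peroxide and 100% = DMSO wells without peroxide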
DAGLB inh: diacylglycerol lipase beta (human) inhibition; AID 504411; hit rate 0.059% among 340,000; HEK293T DAGLB membrane lysate, EnzChek fluorogenic substrate; Q8NCG7; inhibition, % at 5.17 µM; in the data active = inhibition above about 34%;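 also: 0% = enzyme with vehicle and 100% = wells lacking enzyme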
Target sequence (Q8NCG7 whole entry, looked up): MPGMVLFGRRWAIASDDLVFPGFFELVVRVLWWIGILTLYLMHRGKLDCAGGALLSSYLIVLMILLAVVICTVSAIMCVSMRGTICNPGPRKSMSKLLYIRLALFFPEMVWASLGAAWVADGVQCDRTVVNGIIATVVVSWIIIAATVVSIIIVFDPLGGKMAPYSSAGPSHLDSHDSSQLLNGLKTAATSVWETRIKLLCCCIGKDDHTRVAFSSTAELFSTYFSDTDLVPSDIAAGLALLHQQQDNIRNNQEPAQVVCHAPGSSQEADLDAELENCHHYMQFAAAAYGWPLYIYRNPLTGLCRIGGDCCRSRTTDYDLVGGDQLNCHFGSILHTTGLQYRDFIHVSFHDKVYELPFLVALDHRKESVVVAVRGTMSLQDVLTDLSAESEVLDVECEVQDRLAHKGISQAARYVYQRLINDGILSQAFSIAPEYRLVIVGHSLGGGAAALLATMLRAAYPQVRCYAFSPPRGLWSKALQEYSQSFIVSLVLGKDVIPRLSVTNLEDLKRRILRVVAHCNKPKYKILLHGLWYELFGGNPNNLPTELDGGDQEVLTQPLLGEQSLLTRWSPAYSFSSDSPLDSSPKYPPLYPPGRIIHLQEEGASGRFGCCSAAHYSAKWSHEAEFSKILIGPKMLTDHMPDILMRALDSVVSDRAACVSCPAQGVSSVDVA
Rtt109 Vps75: inhibitors of Candida albicans Rtt109/Vps75 histone acetyltransferase; hit rate 0.16% among 330,000; AID 540336; inhibition, % at 34.9 µM; Q5AAJ8; purified Rtt109/Vps75, ThioGlo CoA-SH fluorescence, 4 h;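 active = inhibition of at least 50% in every replicate; inconclusive = best replicate reaches 50% inhibition but some replicates fall short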
Myeloid diff 2: myeloid differentiation induction; ER-HoxA9 myeloid progenitors, lysozyme-GFP differentiation, flow cytometry; calls only at 10 µM; hit rate 1% among 360,000; AID 624256;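 active = normalized GFP-positive differentiation at or above the plate's own cutoff, the solvent-only control mean plus 3 SD; inconclusive = no clear call, values can overlap the other calls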;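 also: cells exposed to compound for four days before flow analysis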
Starred values were filed as active, the others as inactive; ! = not confirmed by another sample.

COc1ccc(-c2cc(-c3nnc(COC(=O)CC4CCCC4)o3)c3ccccc3n2)cc1OC was read as ABHD5-PLIN5 inh -1, sPLA2-III inh -10, H9c2 protect 18, DAGLB inh -3, Rtt109 Vps75 1 and Myeloid diff 2 inactive.
For COC(=O)[C@H](Cc1ccc(O)cc1)NC(=O)Cn1cnc2c(NCc3ccccc3)ncnc21 the results were ABHD5-PLIN5 inh 6, sPLA2-III inh -7, H9c2 protect 14, DAGLB inh -3, Rtt109 Vps75 9 and Myeloid diff 2 inactive.
`CNc1c2c(nn1C)CCCC2` gave ABHD5-PLIN5 inh -3, sPLA2-III inh 0, H9c2 protect -2, DAGLB inh 1, Rtt109 Vps75 3 and Myeloid diff 2 active!.
Screening O=C1C(=O)N(Cc2cccnc2)C(c2ccccn2)/C1=C(/O)c1ccc(F)cc1 (centres undefined) returned ABHD5-PLIN5 inh 4, sPLA2-III inh 1, H9c2 protect -16, DAGLB inh 1, Rtt109 Vps75 -5 and Myeloid diff 2 inactive.
COc1ccc(-n2c(C)nnc2SCC(=O)N2CCOCC2)cc1 was read as ABHD5-PLIN5 inh -4, sPLA2-III inh 6, H9c2 protect 3, DAGLB inh -4, Rtt109 Vps75 1 and Myeloid diff 2 inactive.
C=CCN1C(=O)/C(=C2\SC(N3CCOCC3)=NC2=O)c2cc(Br)ccc21 was read as ABHD5-PLIN5 inh 0, sPLA2-III inh 5, H9c2 protect 76*, DAGLB inh 1, Rtt109 Vps75 6 and Myeloid diff 2 inactive.
For O=C(NCCc1ccccc1)C1CCCN1C(=O)Nc1ccccc1 (centres undefined) the results were ABHD5-PLIN5 inh -2, sPLA2-III inh 1, H9c2 protect 0, DAGLB inh -1, Rtt109 Vps75 3 and Myeloid diff 2 inactive.
For COc1cc(OC)cc(-c2nc3ccccc3s2)c1 the results were ABHD5-PLIN5 inh -7, sPLA2-III inh 0, H9c2 protect -7, DAGLB inh -7, Rtt109 Vps75 1 and Myeloid diff 2 inactive.
CCc1ccc(S(=O)(=O)NCc2cccs2)cc1 was read as ABHD5-PLIN5 inh -12, sPLA2-III inh -4, H9c2 protect -3, DAGLB inh -2, Rtt109 Vps75 -6 and Myeloid diff 2 inactive.
`CCOC(=O)N1CCC(N2C(=O)c3ccccc3C2Nc2cc(OC)c(OC)c(OC)c2)CC1` (centres undefined) gave ABHD5-PLIN5 inh -6, sPLA2-III inh 0, H9c2 protect 117*, DAGLB inh 1, Rtt109 Vps75 -2 and Myeloid diff 2 inactive.
O=C(NCc1cc(C(F)(F)F)ccc1Cl)c1cccc2c1C(=O)c1ccc(N3CCC(N4CCCCC4)CC3)cc1S2(=O)=O was read as ABHD5-PLIN5 inh 13, sPLA2-III inh 6, H9c2 protect -34, DAGLB inh -2 and Myeloid diff 2 active.
`COc1ccccc1/C=N\NC(=O)c1ccc(COc2ccc(C)c(C)c2)o1` gave ABHD5-PLIN5 inh 5, sPLA2-III inh -11, H9c2 protect 2, DAGLB inh -6, Rtt109 Vps75 -5 and Myeloid diff 2 active.
`Cc1ccc(CON=C2CCN(c3ncc(C(F)(F)F)cc3Cl)CC2)cc1` gave ABHD5-PLIN5 inh -2, sPLA2-III inh 7, H9c2 protect -14, DAGLB inh -6, Rtt109 Vps75 0 and Myeloid diff 2 active.
Screening Cc1ccc(S(=O)(=O)N(CC(=O)NCCC2=CCCCC2)Cc2ccccc2)cc1 returned ABHD5-PLIN5 inh -1, sPLA2-III inh -3, H9c2 protect -13, DAGLB inh 0, Rtt109 Vps75 17 and Myeloid diff 2 active.
Screening CN1C(=O)NC(c2ccccc2[N+](=O)[O-])C2=C1CCCC2=O (centres undefined) returned ABHD5-PLIN5 inh 3, sPLA2-III inh -15, H9c2 protect 13, DAGLB inh -10, Rtt109 Vps75 5 and Myeloid diff 2 active.
C[C@H](CO)N1C[C@H](C)[C@@H](CN(C)C(=O)Nc2ccc(F)cc2)Oc2ccc(NS(C)(=O)=O)cc2C1=O was read as ABHD5-PLIN5 inh 5, sPLA2-III inh 6, H9c2 protect -1, DAGLB inh 3, Rtt109 Vps75 0 and Myeloid diff 2 active.
For O=C(CNC(=O)c1ccncc1)N/N=C/c1cc(Br)ccc1O the results were ABHD5-PLIN5 inh 0, sPLA2-III inh 15, H9c2 protect 26, DAGLB inh 2, Rtt109 Vps75 -13 and Myeloid diff 2 inactive.

Screening results deposited in PubChem by several laboratories.
